# Reference: PubChem BioAssay (NCATS)
# Values joined by “and” are separate entries in the source; they are usually repeats but may differ in a detail not shown here. Identical values can stand only once. Values without a mark were called inactive. Records with an inconclusive call do not appear. Where a call stands in place of a potency, no number is given. Active and inactive are the calls of the source. Unless noted, the call rests on the fitted dose curve; in most records, active means well fitted curve in the direction sought with a large enough effect; inconclusive means small, poorly fitted or top-dose-only effect, or another doubt; inactive means no such curve, though single readings can be large; an effect the other way counts as inactive or inconclusive.
# What was measured:
# [1] = molecular target: Cytochrome P450 2C9 (Homo sapiens) (UniProt P11712); test: qHTS Assay for Inhibitors and Substrates of Cytochrome P450 2C9 (AID 883); further: nearly all actives have a fitted effect of over 60% in size
# Sequence of Cytochrome P450 2C9 (Homo sapiens) (P11712 whole entry, looked up): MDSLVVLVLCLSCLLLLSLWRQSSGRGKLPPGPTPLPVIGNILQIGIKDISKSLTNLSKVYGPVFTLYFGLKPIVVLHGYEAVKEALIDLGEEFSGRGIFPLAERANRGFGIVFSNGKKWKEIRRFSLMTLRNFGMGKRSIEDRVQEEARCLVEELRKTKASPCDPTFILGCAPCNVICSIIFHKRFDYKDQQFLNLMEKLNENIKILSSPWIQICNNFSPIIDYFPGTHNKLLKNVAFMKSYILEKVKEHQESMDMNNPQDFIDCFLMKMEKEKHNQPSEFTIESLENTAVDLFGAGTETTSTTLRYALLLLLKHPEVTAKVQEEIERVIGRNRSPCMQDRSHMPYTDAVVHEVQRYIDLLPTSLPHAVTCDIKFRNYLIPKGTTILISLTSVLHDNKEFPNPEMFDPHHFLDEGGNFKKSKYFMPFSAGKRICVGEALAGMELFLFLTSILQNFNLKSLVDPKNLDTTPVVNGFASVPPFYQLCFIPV
# In short: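 Luminescent read-out of deoxyluciferin hydroxylation, normalized to 57uM sulphaphenazole (AC100). Reaction: 10nM enzyme, 100uM Luciferin-H (equal to KM), 25mM KPO4, 10 min compound preincubation, then 60 min with NADPH regeneration, both at 37C.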
# [2] = molecular target: Cytochrome P450 3A4 (Homo sapiens) (UniProt P08684); test: qHTS Assay for Activators of Cytochrome P450 3A4 (AID 885); further: nearly all actives have a fitted effect of over 65% in size
# Sequence of Cytochrome P450 3A4 (Homo sapiens) (P08684 whole entry, looked up): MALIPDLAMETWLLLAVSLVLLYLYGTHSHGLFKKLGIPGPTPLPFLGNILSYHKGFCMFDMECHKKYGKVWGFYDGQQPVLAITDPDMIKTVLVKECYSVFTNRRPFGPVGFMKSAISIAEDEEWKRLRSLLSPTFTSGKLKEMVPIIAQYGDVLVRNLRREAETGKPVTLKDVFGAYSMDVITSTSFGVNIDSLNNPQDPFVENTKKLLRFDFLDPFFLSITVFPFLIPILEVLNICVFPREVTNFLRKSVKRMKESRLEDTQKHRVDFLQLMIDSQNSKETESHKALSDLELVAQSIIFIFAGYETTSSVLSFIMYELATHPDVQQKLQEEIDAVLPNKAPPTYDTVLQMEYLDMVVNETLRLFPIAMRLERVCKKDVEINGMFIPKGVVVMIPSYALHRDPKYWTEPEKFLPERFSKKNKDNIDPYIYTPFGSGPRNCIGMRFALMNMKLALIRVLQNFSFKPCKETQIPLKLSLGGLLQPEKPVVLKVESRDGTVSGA
# In short: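 Signal was normalized against complete inhibition by 57 uM ketoconazole. The reaction used 20nM CYP3A4 with 25uM Luciferin-PPXE, 10-min compound preincubation and a 60-min NADPH-supported step at RT.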
# [3] = molecular target: Cytochrome P450 2D6 (Homo sapiens) (UniProt P10635); test: qHTS Assay for Inhibitors and Substrates of Cytochrome P450 2D6 (AID 891);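 further: luciferin methyl ether substrate demethylated by CYP2D6 with NADPH regeneration; nearly all actives have a fitted effect of over 60% in size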
# Sequence of Cytochrome P450 2D6 (Homo sapiens) (P10635 whole entry, looked up): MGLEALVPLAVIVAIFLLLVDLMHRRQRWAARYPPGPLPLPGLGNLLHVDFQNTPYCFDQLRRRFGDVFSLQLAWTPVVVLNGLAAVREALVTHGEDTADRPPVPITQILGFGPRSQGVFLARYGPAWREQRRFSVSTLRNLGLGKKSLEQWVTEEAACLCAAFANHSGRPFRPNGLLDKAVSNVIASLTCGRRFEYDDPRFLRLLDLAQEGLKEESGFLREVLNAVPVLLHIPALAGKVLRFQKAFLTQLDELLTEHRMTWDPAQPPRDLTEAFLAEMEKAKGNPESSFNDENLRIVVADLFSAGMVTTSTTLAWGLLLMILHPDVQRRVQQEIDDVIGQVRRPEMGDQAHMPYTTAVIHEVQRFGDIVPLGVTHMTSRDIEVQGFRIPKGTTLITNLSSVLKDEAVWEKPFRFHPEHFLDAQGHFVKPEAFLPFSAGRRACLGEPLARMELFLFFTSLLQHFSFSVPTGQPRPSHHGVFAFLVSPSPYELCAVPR
# In short: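 Human CYP2D6 (5 nM) with 30 uM Luciferin-ME EGE (at Km) in 100 mM KPO4, compound preincubated 10 min, then NADPH regeneration system for 60 min at room temperature. Luciferin read by luminescence; normalized to 1.43 uM quinidine.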
# [4] = molecular target: Cytochrome P450 2C19 (Homo sapiens) (UniProt P33261); test: qHTS Assay for Inhibitors and Substrates of Cytochrome P450 2C19 (AID 899); further: nearly all actives have a fitted effect of over 60% in size; further: potency means the concentration at half of the fitted maximal effect
# Sequence of Cytochrome P450 2C19 (Homo sapiens) (P33261 whole entry, looked up): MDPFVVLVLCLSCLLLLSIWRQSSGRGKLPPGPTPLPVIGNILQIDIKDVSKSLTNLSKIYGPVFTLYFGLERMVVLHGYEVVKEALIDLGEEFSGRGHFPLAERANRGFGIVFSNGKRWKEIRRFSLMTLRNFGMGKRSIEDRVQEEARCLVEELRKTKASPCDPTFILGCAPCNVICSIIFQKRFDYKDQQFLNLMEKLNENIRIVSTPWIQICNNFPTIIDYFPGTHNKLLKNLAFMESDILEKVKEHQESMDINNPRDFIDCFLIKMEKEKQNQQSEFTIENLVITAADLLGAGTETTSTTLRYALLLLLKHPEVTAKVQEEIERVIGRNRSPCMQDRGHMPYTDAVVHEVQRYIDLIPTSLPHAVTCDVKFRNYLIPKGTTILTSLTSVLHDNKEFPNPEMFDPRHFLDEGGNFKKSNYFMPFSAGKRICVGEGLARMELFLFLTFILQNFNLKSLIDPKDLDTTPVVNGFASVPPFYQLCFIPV
# In short: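 Luminescence readout of luciferin formed from 10uM Luciferin-H EGE (KM level) by 5 nM CYP2C19 in 50mM KPO4. 60 min NADPH-driven reaction at 37C after 10 min compound preincubation; data scaled to 57uM ketoconazole inhibition.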
# [5] = qHTS Assay for Identification of Small Molecule Agonists for Hypoxia Response Element Signaling Pathway (AID 914; active means well fitted activation curve with a large enough effect in the signal ratio, with a control signal flat, not every such curve was filed as active; the % refers to the signal ratio); settings: ME-180 (cervical carcinoma) HRE-bla reporter, beta-lactamase ratio, CoCl2, 17 h; active compounds read high
# In short: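 qHTS titration; ME-180 HRE-bla cells; EC50 CoCl2 co-treatment, 17 h at 37 degrees Celsius; CCF4 dye, ex 405nm, em 460nm and 530nm; %Activity from ratio; AC50.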
# [6] = molecular target: Cytochrome P450 3A4 (Homo sapiens) (UniProt P08684); test: qHTS Assay for Inhibitors and Substrates of Cytochrome P450 3A4 (AID 884); further: nearly all actives have a fitted effect of over 50% in size; further: potency means the concentration at half of the fitted maximal effect; on activity change, negative = inhibition: series mostly up to about 57 µM
# In short: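 20 nM human CYP3A4 with 25 uM Luciferin-PPXE (at KM) in 200 mM KPO4, preincubated 10 min with compound; NADPH regeneration started a 60 min RT reaction. Luciferin detected by luminescence, normalized to 57 uM ketoconazole as full inhibition.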
smiles,measurement,setting,value
CCCCCCC1=Cc2cc(OC)c(OC)cc2C(C2(C(=O)OCC)CCCC2=O)O1 (centres undefined),Potency,[1],inactive
same,"activity change, positive = activation",[2],-36.1% [at 11.4 µM]
same,Potency,[3],inactive
same,Potency,[4],inactive
C[C@@H](c1ccccc1)N1C(=O)[C@H]2[C@@H]3[C@H](O)[C@H](O)CC(=O)[C@H]3CC[C@H]2C1=O,Potency,[1],inactive
same,activation,[5],-2.53% and -2.06%
C/C=C/OC(=O)NC(c1cccc(C)c1)[C@@]1(C(=O)OCC)CCCC1=O (some centres undefined),Potency,[1],inactive
same,"activity change, positive = activation",[2],-48.2% [at 11.4 µM]
same,Potency,[3],inactive
same,Potency,[4],1 µM (active)
COC(=O)C(C(=O)OC)C1O[C@@]23COCCC2(C)C3c2ccccc21 (some centres undefined),Potency,[1],inactive
same,Potency,[3],inactive
COC(=O)[C@@H]1C[C@@]2(O)[C@H](O)[C@H](O)[C@H](O)C[C@H]2N1Cc1cc(F)ccc1F,Potency,[6],inactive
COC(=O)c1ccc(C23CC4(C2)[C@H](CN(Cc2ccc(C(F)(F)F)cc2)[C@@H]4c2ccccc2)C3c2ccc(Cl)nc2)cc1 (some centres undefined),Potency,[6],inactive
CN(C)/C=N/c1cc(=O)n(Cc2ccccc2)c(=O)n1C,Potency,[6],inactive
CNC(=O)[C@@]1(Cc2ccccc2)C=C[C@@H](C)N1C(C)=O,Potency,[6],inactive
Cn1c(N)cc(=O)n(Cc2ccccc2)c1=O,Potency,[6],inactive
Cc1cc(N)c2cc(OCCOc3ccc4nc(C)cc(N)c4c3)ccc2n1,"activity change, negative = inhibition",[6],-0.402% [at 11.4 µM]
COC(=O)c1ccc(C23CC4(C2)[C@H](CN(Cc2ccc(-c5ccccc5)cc2)[C@@H]4c2ccccc2)C3c2ccc(Cl)nc2)cc1 (some centres undefined),Potency,[6],inactive
CN1CCN(C(=O)c2nc3ccc(Cl)cc3[nH]2)CC1,Potency,[6],inactive
CCC1=C2CC[C@H]3C(=O)N(C)C(=O)[C@H]3[C@H]2[C@@]2(C)C(=NCC(=O)OC)OC(=O)N2C1=O,Potency,[6],inactive
Cc1csc(B(O)O)c1,Potency,[6],inactive
CN1[C@H](Cc2ccccc2)C=C[C@]1(C)C(=O)NCC1CC1,Potency,[6],inactive
COC(=O)[C@@H]1C[C@H]2CC[C@H](O)C[C@H]2N1Cc1ccc(N2CCN(C)CC2)cc1,Potency,[6],inactive
Cn1c(-c2nc(-c3ccccc3)cs2)nc2ccccc21,Potency,[6],10 µM (active)
O=C(O)c1ccc(NS(=O)(=O)c2ccsc2C(=O)O)cc1,Potency,[6],inactive
COC(=O)[C@@H]1C[C@@]2(O)[C@@H](O)[C@@H](O)[C@@H](O)C[C@H]2N1Cc1ccc(C)s1,Potency,[6],inactive
O=Cc1ccc(B(O)O)cc1,Potency,[6],inactive
COc1ccc(B(O)O)cc1,Potency,[6],inactive
CN1C[C@@H]2C(c3ccc(C(F)(F)F)cc3)C3(c4ccccc4)CC2(C3)[C@H]1c1ccccc1 (some centres undefined),Potency,[6],inactive
CCC1=C(OC(=O)N(CC)CC)N2C(=O)OC(=NCCOC)[C@]2(C)[C@H]2C1=CC[C@H]1C(=O)N(CC(=O)OC)C(=O)[C@H]12,Potency,[6],10 µM (active)
CO[C@H]1COC(=O)C/C=C\[C@@H](C)COC(=O)[C@H]2CCCN2C(=O)C/C=C\[C@H]1C,Potency,[1],inactive
same,activation,[5],11.3%
CC(C)Cn1c(N)c(C(=O)COC(=O)c2cc(-c3ccccc3)nc3ccccc23)c(=O)n(C)c1=O,Potency,[6],inactive
OB(O)c1cc2ccccc2o1,Potency,[6],inactive
CN(C)c1ccc(CNC(=O)[C@@]2(C)C=C[C@@H](Cc3ccccc3)N2C)cc1,Potency,[6],inactive
CCCCCCCCCCCCCCCCCC(=O)NCCc1ccc(O)c(O)c1,Potency,[6],inactive
CCC1=C2CC[C@H]3C(=O)N(C)C(=O)[C@H]3[C@H]2[C@@]2(C)C(=O)N(CC3CC3)C(=O)N2C1=O,Potency,[6],inactive
CN(C)/C=N/c1cc(=O)[nH]c(=O)n1C,Potency,[6],inactive
NC(=O)NCc1ccccc1,Potency,[6],inactive
Nc1cccc(B(O)O)c1,Potency,[6],inactive
COC(=O)[C@@H]1C[C@@]2(O)[C@H](O)[C@H](O)[C@H](O)C[C@H]2N1Cc1ccc(C)s1,Potency,[6],inactive
c1ccc(-c2ccc(CN3C[C@@H]4C(c5ccccc5)C5(c6ccccc6)CC4(C5)[C@H]3c3ccccc3)cc2)cc1 (some centres undefined),Potency,[6],inactive
FC(F)(F)c1cccc(-c2noc(-c3cc(-c4ccccc4)c(C(F)(F)F)s3)n2)c1,Potency,[6],inactive
